# From PubChem
# Many of the other results were omitted from the sample, so hits are more common in it than they were.
# TTR transcr act = TTR transcription activation, primary screen; SH-SY5Y TTR promoter Gaussia luciferase, luminescence; 100% = recombinant luciferase protein wells; activation, % at 16.7 µM; 1.3% of 92,000 active;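 active = activation above the mean of all tested compounds plus 3 SD, cut at about 9.5% in these data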;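 note: cells exposed to compounds for one day before reading; 0% = median of all test compound wells on the plate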
# HuH7 TTR inh = HuH7 TTR transcription inhibition, counter-screen; AID 1117279; inhibition, % at 16.7 µM; 4% of 1,100 active; shares compounds with TTR transcr act; HuH7 TTR promoter-Gaussia luciferase reporter, luminescence;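 active = average inhibition above the solvent-only control wells' mean plus 3 SD, cut at about 15% in these data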;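 note: 0% = cells with DMSO only and 100% = cells with inhibitor control FD; inhibitors lower well luminescence so higher value means more inhibition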
# TTR act confirm = human TTR transcription activation, confirmation; 1,100 tested, under 10 active; SHSY5Y TTR promoter Gaussia luciferase, luminescence; 100% = purified Lucia enzyme wells, no cells; activation, % at 16.7 µM; shares compounds with TTR transcr act;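 active = mean activation above a set limit taken from the earlier primary screen, cut at about 11% in these data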;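 note: 0% = DMSO-treated cells and 100% = recombinant Lucia luciferase without cells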
# Starred values were filed as active, the others as inactive; ! = a repeat was not active.
SMILES,TTR transcr act,others
O=C(Nc1ccc(C(O)(C(F)(F)F)C(F)(F)F)cc1)c1ccc(F)cc1F,0,
CCCCn1c(N)c(N(CC(C)C)C(=O)Cn2c(=O)oc3ccccc32)c(=O)[nH]c1=O,-1,
O=[N+]([O-])c1ccccc1OCc1nc(-c2cccs2)no1,12*,HuH7 TTR inh=-9;TTR act confirm=1
COP(=O)(CC(=O)OC(C)(C)C)C(CC(C)C)NC(=O)OCc1ccccc1 (centres undefined),0,
CC(=O)OCCC(CC(C)C)NC(=O)[C@H](CC(C)C)NC(=O)OCc1ccccc1 (some centres undefined),-1,
CCCCC(=O)N[C@H]1CC[C@@]23CCCN2C(=O)CCC[C@H]3[C@H]1CCC,1,
CN(CC(=O)N1CCCCC1)S(=O)(=O)c1ccc(Cl)cc1,-1,
COC(=O)[C@]12C[C@H](CC(=O)NCCCN3CCCC3=O)C(=O)N(Cc3ccco3)C1=C[C@H](C1CCCC1)O[C@@H]2C,0,
COC(=O)[C@]12CCCCC=C1N(Cc1ccc(OC)cc1)C(=O)[C@@H]2CC(=O)NCC1CCCCC1,-1,
CCCCNC(=O)C[C@H]1C[C@@]2(C(=O)OC)C(=C[C@H](C(C)C)O[C@@H]2C2CC2)N(Cc2ccc(Cl)cc2Cl)C1=O,0,
O=C(Nc1ccc(Br)cc1)OCCN1CCCC12CCC(c1ccccc1)CC2 (centres undefined),-1,
CCOc1cc(C(=O)NCCc2ccc(S(N)(=O)=O)cc2)cc(OCC)c1OCC,19*,HuH7 TTR inh=0;TTR act confirm=1
C=CCN(Cc1ccc(OC)cc1OC)C(C#Cc1ccccc1)c1ccccc1 (centres undefined),-1,
CCC[C@H]1[C@@H](O)CC[C@@]23CCCN2C(=O)CCC[C@@H]13,0,
CCC[C@H]1[C@@H](NC(=O)C2CCCCC2)CC[C@@]23CCCN2C(=O)CCC[C@@H]13,1,
COc1ccc(CCNC(=O)Cn2cnc3c(nnn3Cc3ccccc3F)c2=O)cc1OC,22*,HuH7 TTR inh=-10;TTR act confirm=-1
Nc1nc(NCC2CCCO2)nc(Nc2ccc(Cl)cc2)c1[N+](=O)[O-] (centres undefined),3,
O=C(Cc1cc(=O)[nH][nH]1)N/N=C/c1cccc(Cl)c1Cl,23*!,HuH7 TTR inh=-13;TTR act confirm=0
O=c1c2ccccc2sc2nc(C3CCCCC3)n(Cc3ccco3)c(=O)c12,17*,HuH7 TTR inh=2;TTR act confirm=-1
CCOC(=O)N1CCN(C(=O)CNC(=O)c2nn(-c3ccc(OC)cc3)c(=O)c3ccccc23)CC1,15*,HuH7 TTR inh=-18;TTR act confirm=1
CCCC1CCC2(CC1)CCC2OC(=O)Nc1ccc(C)cc1 (centres undefined),-1,
C[C@]12C(=O)N(c3cccc(Cl)c3)C(=O)N1[C@@H]1c3ccccc3OC[C@@H]1[C@H]2c1ccccc1,3,
N#CC1CCN(c2nc(-c3ccc(Br)cc3)cs2)CC1,0,
Cc1ccc(CN[C@@H]2CC[C@@]34CCCN3C(=O)CCC[C@H]4C2)o1,0,
COc1ccc2cc3c(N)nn(C(=O)c4ccccc4[N+](=O)[O-])c3nc2c1,26*,HuH7 TTR inh=26*;TTR act confirm=-1
SMILES,TTR transcr act,others
Cc1ccc(N(C(C)C(=O)O)S(=O)(=O)c2c(C)[nH]c(=O)[nH]c2=O)cc1 (centres undefined),10*,HuH7 TTR inh=-13;TTR act confirm=0
O=C(CN(Cc1ccco1)Cc1cccs1)N1CCN(S(=O)(=O)c2cccc(F)c2)CC1,-1,
Cc1ccc(CN2CC=CS2(=O)=O)cc1,0,
O=C(CN1C(=O)NC2(CCCC2)C1=O)NC(c1ccccc1)c1ccccc1,-1,
O=C(CCc1ccccc1-c1ccccc1CCNC(=O)c1c(F)cccc1F)NCc1ccccc1,-1,
CCC(C)[C@H](NC(=O)[C@H](CC(C)C)NC(=O)OC(C)(C)C)C(=O)N[C@@H](Cc1ccccc1)C(=O)OC (some centres undefined),0,
C=CCn1c(CNC(=O)c2ccccc2F)nnc1SCC(=O)N1CCOCC1,1,
CCS(=O)(=O)N1CCN=C1SCc1ccccc1,-2,
Cc1noc(C)c1COC(=O)c1cc(=O)[nH]c2ccccc12,31*,HuH7 TTR inh=-17;TTR act confirm=0
Cc1cccc(Cn2cc(COC(=O)NCCc3ccccc3)nn2)c1,0,
CCC(CO)Oc1cc(NCc2cc(C)cc(C)c2)c2ncn(C(C)C)c2c1 (centres undefined),11*,HuH7 TTR inh=-23;TTR act confirm=-1
Cc1cccc(Cn2cc(COC(=O)N3CCOCC3)nn2)c1,-1,
O=C(NC(=O)N1CCCC1)c1csnn1,2,
O=C(OCC#CCSc1nnc(-c2cccc3ccccc23)o1)c1cccc(C(F)(F)F)c1,4,
O=C(NC(=S)N1CCOCC1)C12CCC3CC(CC(C3)C1)C2,2,
COc1ccccc1-c1nnc(SCC#CCOC(=O)c2ccc(F)cc2)o1,-1,
CC(C)=CC([C@]12C[C@H](CO)N[C@@H]1Nc1ccccc12)S(=O)(=O)c1ccccc1 (some centres undefined),0,
CCCCOCCCNC(=O)C[C@@H]1C(=O)N(CCc2ccc(Cl)cc2)C2=CCCC[C@]21C(=O)OCC,-1,
CCN(CC)c1ccc(N=Cc2ccccc2[N+](=O)[O-])cc1,-3,
O=C(NC1CCN(C(=S)Nc2ccccc2)CC1)C1CCCCC1,0,
